Screening results as filed in PubChem BioAssay.
In the library only some 3% were active in any assay of this set; here they are far more common.
SENP8 block-1: inhibitors of human SENP8 protease. purified SENP8, Z-RLRGG-aminoluciferin cleavage, luminescence. inhibition, % at 10 µM. actives 1.2% (n = 330,000). AID 2540; in the data active = inhibition above about 50%
SENP7 block: inhibitors of human SENP7 protease; Q9BQF6; recombinant SENP7, Z-RLRGG-aminoluciferin luminescence, 40 min; inhibition, % at 5 µM; actives 1.5% (n = 330,000); AID 434973;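 active = inhibition above about 50% at the single test dose, limit read from the data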
SENP8 block-2: SENP8 (human) protease inhibition | AID 602440 | inhibition, % at 20 µM | recombinant SENP8, Nedd8 substrate fluorescence | actives 0.64% (n = 360,000) | Q96LD8; in the data active = inhibition mostly above about 40%, no sharp cut-off; inactive = mostly below about 27%
TRAIL sens C8: caspase-8 TRAIL sensitization. inhibition (viability loss, TRAIL sensitization), % at 10 µM. AID 624354. actives 1% (n = 360,000). NB7+C8 cells + TRAIL, ATPlite viability luminescence;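 active = compounds causing at least 50% loss of cell viability in the single-dose screen, relative to plate controls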
SENP6 inh: SENP6 protease inhibition; AID 2599; Recombinant SENP6 catalytic domain, aminoluciferin luminescence; inhibition, % at 10 µM; actives 1.8% (n = 330,000);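 active = inhibition above about 50% at the single tested dose, limit read from the data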
SENP8 conf: confirmation of human SENP8 protease inhibitors | shares compounds with SENP8 block-2 | purified SENP8, Nedd8-AMC/pro-Nedd8 cleavage fluorescence, 30 min | inhibition, % at 25 µM | actives 15% (n = 1,400); in the data active = inhibition mostly above about 39%, no sharp cut-off; inactive = mostly below about 34%
Each line names hits and unclear results; the compound was inactive in the other large screens (follow-up assays come after a bar, where shown).

c1ccc(SSc2ccccn2)nc1	none
CCN1CCCC1CNC(=O)CN(C)S(=O)(=O)c1ccc(Cl)cc1 (stereo not given)	none
O=C(Nc1c(-c2ccccc2)[nH][nH]c1=O)c1ccccc1	none (no result: SENP8 block-1, SENP7 block, SENP6 inh)
Cc1cnc(C(=O)Nc2c(-c3ccccc3)[nH][nH]c2=O)cn1	SENP8 block-2 41 (no result: SENP8 block-1, SENP7 block, SENP6 inh) | SENP8 conf 45
O=C(Nc1c(-c2ccc(Cl)cc2)[nH][nH]c1=O)c1ccc(Br)cc1	SENP8 block-2 43 (no result: SENP8 block-1, SENP7 block, SENP6 inh) | SENP8 conf inactive
O=C(Nc1c(-c2ccc3c(c2)OCO3)[nH][nH]c1=O)c1ccc2c(c1)OCO2	none (no result: SENP8 block-1, SENP7 block, SENP6 inh)
O=C(Nc1c(-c2ccccc2)[nH][nH]c1=O)c1cccc(C(F)(F)F)c1	SENP8 block-2 49 (no result: SENP8 block-1, SENP7 block, SENP6 inh) | SENP8 conf inactive
